Screening data: PubChem, National Center for Advancing Translational Sciences (NCATS)
Most compounds without a hit are left out; they make up all but 11% or so of the library.
IMPase Li cell – cell-permeable IMPase inhibitors with lithium potentiation; 0.35% of 210,000 active; Potency, µM (doses to about 59.4 µM), actives largely listed as inhibitors; CHO-M1 cells, IP1 TR-FRET (IP-One), carbachol + lithium;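 also: IP1 builds up when IMPase is blocked and the TR-FRET signal falls; nearly all actives have a fitted effect of over 50% in size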
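Test compounds were applied to CHO-M1 cells previously cultured for 16–30 h at 2000 per well. A small lithium amount accompanied them; after 30 min at 37C, IP1 was quantified by TR-FRET.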
PNC assembly inh – perinucleolar compartment assembly inhibition. PC3M PTB-GFP, PNC prevalence imaging, 16 h; hits give low values. activity change (PNC), negative = inhibition, % at 10 µM. 3.1% of 140,000 active. AID 2417;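 active = readout at or below -70, meaning at least 70% loss of cells showing the perinucleolar compartment, a nuclear body marking cancer cells; inconclusive = readout between -30 and a set limit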
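Read-out is percentage of cells bearing a perinucleolar compartment, from automated 20x imaging of fixed, Hoechst-stained PC3M PTB-GFP cells. Cells were seeded 4 h, then exposed 16 h to compound (23 nl of library stock) in duplicate plates.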
IMPase cell inh – membrane-permeable compound that blocks inositol monophosphatase. P97697. CHO-M1 cells, IP1 accumulation, HTRF TR-FRET ratio. inhibition (IP1 accumulation), % at 46.1 µM. 120,000 tested, under 10 active; active = well fitted curve in the direction sought with a large enough effect in the signal ratio, not every such curve was filed as active; inconclusive = small, poorly fitted or top-dose-only effect, or a change in a side signal; inactive = no such curve, though single readings can be large or run the other way; the % refers to the signal ratio;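 also: cells stimulated with carbachol in lithium chloride buffer; higher means more IMPase inhibition seen as more IP1 and lower FRET ratio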
Target sequence (P97697 whole entry, looked up): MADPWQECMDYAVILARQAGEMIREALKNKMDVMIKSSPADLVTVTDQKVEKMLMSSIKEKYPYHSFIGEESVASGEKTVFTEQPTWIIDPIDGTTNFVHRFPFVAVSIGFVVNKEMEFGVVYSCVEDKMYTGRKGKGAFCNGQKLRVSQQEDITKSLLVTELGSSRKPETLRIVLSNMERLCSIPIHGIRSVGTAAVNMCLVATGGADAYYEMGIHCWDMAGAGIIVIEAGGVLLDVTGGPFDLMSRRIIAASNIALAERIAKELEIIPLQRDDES
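Elevated IP1 in lysates lowers TR-FRET signal (665/620 ratio and 620 channel reported). Cells were CHO-M1, given carbachol (50 uM as added) plus 50mM LiCl, pH 7.4, 30 min, 37C; compounds titrated up to 46 uM; AC50 by Hill equation.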
HPGD block – blocks human HPGD enzyme activity; P15428; purified HPGD, NADH fluorescence kinetic, PGE2 substrate; AID 894; Potency, µM, usual class: inhibitors; 4.3% of 150,000 active; active = well fitted inhibition curve with a large enough effect, not every such curve was filed as active; inconclusive = small, poorly fitted or top-dose-only effect, or another doubt; inactive = no such curve, though single readings can be large or run the other way
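NADH formation kinetics: reaction with 30 uM PGE2 and 1 mM NAD+ (final), 20 nM enzyme, Tris-HCl pH 8 with Tween 20, after 15 min compound preincubation at room temperature. Fluorescence change, last versus first of five reads.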
12-hLO inh – inhibitors of human 12-lipoxygenase (ALOX12); purified 12-hLO, xylenol orange hydroperoxide absorbance; AID 1452; Potency, µM (series often up to 57.1 µM), actives largely listed as inhibitors; 0.12% of 150,000 active; P18054; also: nearly all actives have a fitted effect of over 55% in size
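Hydroperoxide formation by human 12-lipoxygenase from 40 uM arachidonic acid was followed colorimetrically via ferric-xylenol orange complex, using the 573/405 nm absorbance ratio. Enzyme concentration was 150 nM, with 30 min reaction at room temperature.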
ALDH1A1 block – blocks purified human ALDH1A1 activity | Potency, µM (series often up to 75.3 µM), most hits filed as inhibitors | Purified ALDH1A1, NADH fluorescence, propionaldehyde substrate | 7.3% of 220,000 active | AID 1030; active = well fitted inhibition curve with a large enough effect, not every such curve was filed as active; inconclusive = small, poorly fitted or top-dose-only effect, or another doubt; inactive = no such curve, though single readings can be large or run the other way
Target sequence (P00352 whole entry, looked up): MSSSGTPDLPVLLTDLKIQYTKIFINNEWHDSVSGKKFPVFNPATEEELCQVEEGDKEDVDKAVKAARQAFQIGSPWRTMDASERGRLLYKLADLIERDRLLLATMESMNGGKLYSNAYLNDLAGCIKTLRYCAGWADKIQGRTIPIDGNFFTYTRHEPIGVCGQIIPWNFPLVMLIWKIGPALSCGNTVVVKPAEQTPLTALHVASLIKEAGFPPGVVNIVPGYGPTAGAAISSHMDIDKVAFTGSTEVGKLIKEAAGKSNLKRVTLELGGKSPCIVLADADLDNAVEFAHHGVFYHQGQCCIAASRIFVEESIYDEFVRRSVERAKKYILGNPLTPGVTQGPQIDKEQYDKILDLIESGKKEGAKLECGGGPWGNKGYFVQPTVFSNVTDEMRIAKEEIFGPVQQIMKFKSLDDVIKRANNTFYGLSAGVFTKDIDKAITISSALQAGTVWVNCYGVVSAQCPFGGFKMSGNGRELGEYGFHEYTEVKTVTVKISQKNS
Hits are given with their value; - = inactive; ? = inconclusive; . = no result shown; [ ] = dose if it differs, or a comment. Unless noted, calls follow the shape of the dose curve; as a rule, active = well fitted curve in the direction sought with a large enough effect; inconclusive = small, poorly fitted or top-dose-only effect, or another doubt; inactive = no such curve, though single readings can be large; an effect the other way counts as inactive or inconclusive.

SMILES	IMPase Li cell	PNC assembly inh	IMPase cell inh	HPGD block	12-hLO inh	ALDH1A1 block
COC(=O)NC(/C(C(=O)OC)=C(\C)NCc1ccccc1)c1cccs1 (stereo not drawn)	.	.	.	.	.	-[13.5 µM]
CC(C)=CCn1cnc2c1c(=O)n(C)c(=O)n2C	-	.	.	-	.	-
Cc1cccc(-n2cc[nH]c2=S)c1C	.	-	-	.	-	11µM
O=C(O)CC1S/C(=N/N=C/c2ccc(-c3ccccc3[N+](=O)[O-])o2)NC1=O (stereo not drawn)	-	-	-	15.8µM	-	8.91µM
CCC1=C/C(=C/N(C)c2ccccc2)C(=O)S1	-	-	-	22µM	-	25µM
O=c1cc(-c2ccc(O)cc2)oc2ccccc12	-	.	.	.	.	-
O=C(c1cnccn1)N1CCC2(CC1)CN(c1ccncc1)C2	-	.	.	-	-	-
COc1cccc2cc(C(C)OC(=O)Nc3ccc(C)cc3)oc12 (stereo not drawn)	-	.	.	.	.	-
Fc1ccc(C(Nc2ccccc2Cl)c2nnc(-c3ccccc3Cl)o2)cc1 (stereo not drawn)	.	.	-	.	.	.
N#Cc1c2c(c[nH]c1=O)CCN2Cc1ccccc1	-	-	-	?	-	-
Cc1cnc(CNc2cc(-c3ccc(C(=O)N(C)C)cc3)ncn2)cn1	-	.	.	.	.	?
O=C(O)CCC(=O)NNC(=O)c1cccc(Br)c1	-	-	.	-	-	-
c1ccc(OCc2nn3c(C4CCCCC4)nnc3s2)cc1	-	-	-	-	-	?
CCOC(=O)CS(=O)(=O)c1nc(-c2ccccc2)cc(C(F)(F)F)n1	-	?	-	14.1µM	-	-
COc1ccc(/C=N/OCC(=O)NCc2cccs2)c(OC)c1	.	?	-	.	-	?
CCOC(=O)C1(CCCc2ccccc2)CCN(C(=O)c2ccoc2)CC1	-	.	.	.	.	3.98µM
CC(C)=CCC/C(C)=C/CO/N=C1/C[C@@H](O)[C@@H](O)[C@@H]2[C@@H]3C(=O)N(C[C@@H]4CCCO4)C(=O)[C@H]3CC[C@@H]12	.	.	.	.	.	-[13.5 µM]
C[C@@H](CCCCC(=O)Nc1ccc(C(F)(F)F)cc1)NCCc1cnc[nH]1	-	.	-	-	-	-
CS(=O)(=O)c1ccc(N)cc1	-	-88	-	-	-	-
CCOc1ccccc1NC(=O)CN(c1ccc(OC)cc1)S(=O)(=O)c1c(C)noc1C	-	-97	-	-	-	-
COc1cc(C)cc2c(-c3c(O)cc(O)c4c3C[C@H](C)N[C@@H]4C)cc(-c3cc(-c4c(O)cc(O)c5c4C[C@H](C)N[C@@H]5C)c4cc(C)cc(OC)c4c3O)c(O)c12	-	.	.	-	-[11.4 µM]	?
COc1ccc(CC(=O)NCc2ccc3c(c2)cc(C)n3C)cc1	-	.	.	.	.	?
COc1ccc(-c2cc(C(F)(F)F)n3nc(C(=O)Nc4cccc(Cl)c4Cl)cc3n2)cc1OC	.	.	-	.	.	.
CCOC(=O)CCS(=O)(=O)c1nc(-c2ccccc2)cc(C(F)(F)F)n1	-	-	-	15.8µM	-	-
COc1ccc(C(=O)n2cc(C(=O)c3cc(C)ccc3O)cn2)cc1	-	?	.	-	-	0.398µM
SMILES	IMPase Li cell	PNC assembly inh	IMPase cell inh	HPGD block	12-hLO inh	ALDH1A1 block
CCCCC[C@H](O)/C=C/C1=C(CCCCCCC(=O)O)C(=O)CC1	-	-115	.	-	-	-
Cc1ccc(S(=O)(=O)N(C)Cc2ccc(C(=O)NN=C3C4CC5CC(C4)CC3C5)cc2)cc1	.	-	-	.	-	0.501µM
C/C(CC(=O)Nc1cc(C)ccn1)=N\NC(=O)c1ccccc1C	-	.	.	.	.	?
Cc1cc(C)cc(N(CC(=O)Nc2ccccc2-c2ccccc2)S(=O)(=O)c2ccccc2)c1	-	-	-	10µM	-	-
O=C(NNC(=S)Nc1ccccc1)c1cccc(Br)c1	-	-	-	-	-	20µM
CC(C)c1ccc(C(=O)CSc2ncn[nH]2)cc1	-	-	-	32µM	-	?
Cc1sc2ncn(CC(=O)OC(C)C)c(=O)c2c1C	-	?	-	-	-	-
COc1ccc(-c2ccc(=O)n(CC(=O)Nc3ccc(C(=O)NC4CC4)cc3)n2)cc1OC	-	-	-	15.8µM	-	-
CCc1ccccc1NC(=O)N[C@H](C(=O)O)C(C)CC (stereo partly drawn)	-	-	-	-	-	-
CN1CCN(c2ncc3nc(-c4ccc(Cl)cc4)c(=O)n(C)c3n2)CC1	-	.	.	.	.	?
CCCCCCCCCCCCOCC1CO1 (stereo not drawn)	-	.	.	-	-	?
NC(=O)c1ccc[n+](CC(=O)OCCC23CC4CC(CC(C4)C2)C3)c1	-	-	-	-	-	25.1µM
CCN(CC)S(=O)(=O)c1ccc(N2CCOCC2)c(NS(=O)(=O)c2cc(C(C)(C)C)ccc2C)c1	-	?	.	-	-	14.1µM
CC1CCN(CCOc2ccccc2-c2ccccc2)CC1	-	-105.2	.	-	-	?
COC(=O)c1ccc(-c2nn(C)c(=O)c3ccccc23)cc1	-	-108	-	?	-	?
O=C1/C(=C/c2ccc(O)c([N+](=O)[O-])c2)SC(=S)N1Cc1ccccc1	-	.	.	.	.	4µM
CO[C@H]1COC(=O)[C@@H](C)COC(=O)[C@@H](Cc2ccccc2)NC(=O)C/C=C\[C@H]1C	.	.	.	.	.	-[13.5 µM]
Cc1cc(C(=O)CN2C(=O)CN(C)C2=O)c(C)n1-c1cccc(S(=O)(=O)N2CCOCC2)c1	-	.	.	.	.	?
CCCSc1cc(N2CCCC2)nc(-c2ccccc2)n1	-	-	-	-	-	-
O=c1cc(CF)[nH]c(=S)[nH]1	-	.	.	-	-[11.4 µM]	-[13.5 µM]
O=C(COC(=O)/C=C/C(=O)N1CCN(c2ccccc2)CC1)NC(c1ccccc1)c1ccccc1	-	.	.	.	.	19µM
CCCCCCN(C(=O)CCCCCN1C(=O)NC(c2ccc3ccccc3c2)C(C(=O)OCc2ccccc2)=C1C)C(C(=O)NCCCC)c1ccc(OCC(=O)OC)c(C(=O)OC)c1 (stereo not drawn)	-	.	.	-	-	-
O=[N+]([O-])c1ccc2ncnc(Nc3ccc4c(c3)OCCO4)c2c1	-	.	.	.	.	0.35µM
CCOC(=O)c1cc2occc2n1CC(=O)N1CCCc2ccccc21	-	-84	-	-	-	8.9µM
CCN(CC)CCCC(C)NC(=O)c1ccc(-n2c(=O)c(=O)[nH]c3ccccc32)cc1 (stereo not drawn)	.	.	.	-	-	-
CCn1c2ccccc2c2cc(/C=N/n3cn[nH]c3=S)ccc21	-	-	-	15.8µM	-	22.4µM
O=C(CSc1nnnn1C1CCCCC1)Nc1ccc2c(c1)OCO2	-	-	-	-	-	7.9µM
Cc1ccc(CN2CCN(/N=C/c3cc(Br)cc(Br)c3O)CC2)cc1	-	-	.	-	-	?
Cc1nn(-c2ccccc2)c(C)c1/C=N/NC(=O)c1cc(-c2cccs2)[nH]n1	-	-115	-	-	-	-
